Source: PubChem BioAssay (The Scripps Research Institute Molecular Screening Center)
Most compounds without a hit are left out; they make up all but 1.3% or so of the library.
PREPL inh: inhibitors of human prolyl oligopeptidase-like enzyme PREPL. Q4J6C6. recombinant PREPL, fluorescence polarization activity-based probe. inhibition, % at 5.96 µM. 0.68% of 320,000 active. AID 2751; in the data active = inhibition above about 43%
PME-1 primary: PME-1 (human) inhibition | inhibition, % at 5.9 µM | Q9Y570 | 0.53% of 320,000 active | recombinant PME-1, FP-Rh probe fluorescence polarization;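 active = inhibition above the campaign mean of all compounds plus 3 SD, cut at about 26% in these data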;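 also: competitive labeling of PME-1 active site by serine hydrolase directed probe; inhibitors block probe labeling so polarization falls and inhibition rises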
Target sequence (Q9Y570 whole entry, looked up): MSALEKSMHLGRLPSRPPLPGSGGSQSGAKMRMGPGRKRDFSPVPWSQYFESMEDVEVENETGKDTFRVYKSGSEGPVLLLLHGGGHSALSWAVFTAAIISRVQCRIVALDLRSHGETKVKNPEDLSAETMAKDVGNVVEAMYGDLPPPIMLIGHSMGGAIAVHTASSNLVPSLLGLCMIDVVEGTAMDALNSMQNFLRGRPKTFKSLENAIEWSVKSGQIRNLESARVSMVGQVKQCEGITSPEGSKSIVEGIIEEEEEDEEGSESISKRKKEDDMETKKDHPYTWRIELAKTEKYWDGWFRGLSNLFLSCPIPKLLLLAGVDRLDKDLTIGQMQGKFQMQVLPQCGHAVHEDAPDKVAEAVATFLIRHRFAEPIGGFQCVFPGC
LYPLA1 inh: blocks human lysophospholipase 1, a PME1 counter-screen. AID 2174. recombinant LYPLA1, FP-Rh probe fluorescence polarization. O75608. 0.16% of 320,000 active. inhibition, % at 5.9 µM;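 active = inhibition above the mean of all tested compounds plus 3 SD, set per campaign, cut at about 14% in these data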;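 also: inhibitors block serine hydrolase probe labeling of LYPLA1 so polarization falls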
Target sequence (O75608 whole entry, looked up): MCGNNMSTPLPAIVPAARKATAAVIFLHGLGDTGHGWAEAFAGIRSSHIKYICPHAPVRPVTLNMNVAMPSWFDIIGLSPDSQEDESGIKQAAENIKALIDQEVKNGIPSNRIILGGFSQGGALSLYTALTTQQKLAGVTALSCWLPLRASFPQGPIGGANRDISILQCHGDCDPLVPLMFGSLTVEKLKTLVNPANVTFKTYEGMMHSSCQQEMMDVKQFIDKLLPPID
LYPLA2 inh: blocks human lysophospholipase 2, a PME1 counter-screen; O95372; recombinant LYPLA2, FP-Rh probe fluorescence polarization; inhibition, % at 5.9 µM; 0.38% of 320,000 active; AID 2177;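 active = inhibition above the screen-wide mean plus 3 SD, limit set per campaign, cut at about 26% in these data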
Fam108B counter: blocks mouse Fam108B hydrolase in RBBP9 counter-screen | AID 1947 | inhibition, % at 9.51 µM | recombinant Fam108B, FP-Rh probe fluorescence polarization | 0.33% of 300,000 active;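 active = inhibition above the screen mean inhibition plus 3 SD, computed separately per campaign, cut at about 18% in these data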;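 also: inhibitors lower polarization as less probe binds the enzyme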
Numbers stand for hits; – = inactive; · = not tested or not shown.

SMILES	PREPL inh	PME-1 primary	LYPLA1 inh	LYPLA2 inh	Fam108B counter
O=C(N/N=C/c1sc(N2CCOCC2)nc1-c1ccccc1)c1ccccc1O	–	51	–	–	–
COc1ccc(CN(C)CC(=O)c2c(N)n(Cc3ccccc3)c(=O)n(C)c2=O)c(OC)c1	47.4	–	–	–	–
CN(C)S(=O)(=O)c1ccc(Cl)c(NC(=O)COC(=O)c2ccc(O)cc2)c1	–	–	–	–	–
COc1ccc(NC(=O)N(C)C[C@H]2Oc3ccc(NC(=O)Cn4cnnn4)cc3C(=O)N([C@H](C)CO)C[C@@H]2C)cc1	–	·	·	·	·
Cc1cccn2c(Nc3ccccc3)c(-c3ccccn3)nc12	–	–	–	–	–
Cc1[nH]n(-c2ccccc2)c(=O)c1N=Nc1ccccc1	–	–	–	–	–
CCCCCC1CC(CC(=O)O)C(=O)O1 (configuration not stated)	–	–	–	–	–
COc1ccc(-c2c/c(=N\c3nc(-c4ccccc4)c(C)s3)c3ccccc3o2)cc1O	–	30.7	–	–	–
COc1ccccc1NC(=O)Cc1nnc(SCC(=O)Nc2nccs2)n1C	–	–	–	–	–
COc1cc(Sc2ccc(C)cc2)c(OC)cc1N	47.2	–	–	–	–
CC(=O)Nc1cc(OC(C)=O)c2nonc2c1OC(C)=O	56.4	63.3	80.6	94.8	76.3
Cc1[nH]c2ccccc2c1N=Nc1ccccc1C(=O)O	–	30.2	–	–	–
COc1ccc(C2=COc3ccccc3C(=O)N2)cc1	–	–	–	–	–
CCc1cccc(C)c1NC(=O)COC(=O)CSCc1ccccc1	–	·	·	·	·
CCOc1ccc(Nc2nnc(SCc3nc4ccccc4c(=O)[nH]3)s2)cc1	–	–	–	–	–
COC(=O)c1cc(NC(=O)c2ccc(C)cc2)c(=O)oc1C	–	–	–	–	–
CCCCCN1CC(=O)N2C(C)c3[nH]c4ccccc4c3C[C@H]2C1=O (some centres not stated)	–	–	–	–	–
Cc1ccc(S(=O)(=O)c2nnn3c2nc(N2CCOCC2)c2ccccc23)c(C)c1	–	27.1	–	–	–
CCCN(CC(=O)Nc1ccccc1C)C(=O)COC(=O)CSc1ccc([N+](=O)[O-])cc1	–	28	–	–	–
CCCCCNc1nc(-c2ccccc2)cs1	69.9	–	–	–	–
Cc1cccc(N2CCN(C(=O)C3CCN(c4ncnc5c4nc4n5CCCCC4)CC3)CC2)c1C	–	–	–	–	–
O=C(O)c1cccnc1SCc1ccc([N+](=O)[O-])cc1	–	–	–	–	–
O=C(NCc1ccc2c(c1)OCO2)c1cc(COc2c(F)cccc2F)on1	–	–	–	–	–
C/C(=N\Nc1nc(-c2ccccn2)nc2ccccc12)c1ccc(F)cc1	–	–	–	–	–
CCCN(c1ccccc1F)S(=O)(=O)c1cc(-c2cc(C)no2)ccc1OC	–	–	–	–	–
SMILES	PREPL inh	PME-1 primary	LYPLA1 inh	LYPLA2 inh	Fam108B counter
Cc1cc(C)c(CN2CCN(C(=O)Cn3cnc4c(OCc5ccccc5)ncnc43)CC2)c(C)c1	–	·	·	·	·
O=C(c1cccc(C(=O)N2CCN(c3ncccn3)CC2)c1)N1CCN(c2ncccn2)CC1	–	–	–	–	–
NS(=O)(=O)c1cccc(NC(=O)CSc2nnc(C3CC3)n2C2CC2)c1	–	–	–	–	·
COc1ccc2[nH]c(=O)c(-c3noc(-c4ccccc4)n3)cc2c1	–	48.7	–	–	–
COc1cccc(Cn2nnc3c(=O)[nH]c(C4CCCN(C(=O)c5ccccc5Cl)C4)nc32)c1 (configuration not stated)	–	57.6	–	–	–
CCOc1cc(-c2cc(-c3ccc(N)cc3)nc(N)c2C#N)ccc1O	–	41	–	–	–
Cc1ccc(C)n1Cc1ccc(C(=O)O)cc1	–	–	–	–	37.4
CCN1CCN(c2nc3c(c(=O)n(C)c(=O)n3C)n2Cc2cccc3ccccc23)CC1	46.1	–	–	–	–
O=C(c1cccnc1)N1N=C(c2cccs2)CC1c1ccc(F)cc1 (configuration not stated)	–	–	–	–	–
CN(C)c1ccc(C(CNC(=O)c2ccc(C#N)cc2)c2c[nH]c3ccccc23)cc1 (configuration not stated)	65.1	–	–	–	–
NC(=S)Nc1cccc2cccnc12	–	–	–	–	–
C#CCOCCOCCOCCNc1nc(N2CCN(C(=O)CCCCCCCCCCNC(=O)[C@H](CCCCN)n3cc(CCCC(=O)O)nn3)CC2)nc(N2CCN(C(=O)CCCCCCCCCCNC(=O)[C@H](CCCCN)n3cc(CCCC(=O)O)nn3)CC2)n1	–	–	–	–	–
COc1cc(CC(=O)Nc2sccc2C(N)=O)cc(OC)c1OC	–	–	–	–	–
COCCn1nnnc1CN(CCc1ccc(OC)c(OC)c1)Cc1cc2ccc(C)cc2[nH]c1=O	–	–	–	–	–
Cc1ccc(S(=O)(=O)N2CCN(C(=O)Cn3c(=O)cnc4ccccc43)CC2)cc1	–	37.1	–	–	·
O=c1[nH][nH]c2cc(=O)n(-c3cccc(C(F)(F)F)c3)nc12	–	37.4	–	–	–
CCN(CC)S(=O)(=O)c1ccc(Cl)c(NC(=O)COC(=O)C2CCCCC2)c1	–	–	–	–	·
O=C1c2ccccc2C(=O)c2c(Nc3ccc(CCO)cc3)ccc(O)c21	–	29	–	27	–
COCCn1nnnc1CN(CCc1ccccc1)Cc1cc2cc(OC)ccc2[nH]c1=O	54.0	–	–	–	–
CCN(C[C@H]1N[C@@](Cc2ccccc2)(C(=O)OC)[C@H]2C(=O)N(Cc3ccccc3)C(=O)[C@@H]12)C(=O)Nc1ccc(C(F)(F)F)cc1	–	·	·	·	·
O=C1c2ccccc2C(=O)N1c1cccc(-c2csc(Nc3ccc4c(c3)OCO4)n2)c1	–	–	–	–	20.5
Cc1ccn(C(=O)c2ccc(NC(=O)CC(C)C)cc2)n1	71	–	–	–	–
COc1ccc(C)cc1NC(=O)C1CCCCN1S(=O)(=O)c1ccccc1 (configuration not stated)	–	·	·	·	·
CCOC(=O)c1c(C)[nH]c(C)c1S(=O)(=O)N(C)CC(=O)Nc1cc(C)ccc1OC	–	26	–	–	–
O=C(c1cccc(Cl)c1)C1CCCN(C(=O)c2ccc3c(c2)OCO3)C1 (configuration not stated)	–	–	–	–	–
S=C(NCCN1CCOCC1)Nc1ccc(Cl)cc1	–	–	–	–	–
CN1[C@@H]2CCC[C@H]1CC(NC(=O)c1nn(C)c3ccccc13)C2 (some centres not stated)	–	–	–	–	–
Cc1ccc(NC(=O)Cn2cnc3sc(C(=O)NCc4ccco4)c(C)c3c2=O)cc1Cl	–	–	–	–	–
CCC1CCCCN1CCCNC(=O)c1cn(CC)c2ccc(S(=O)(=O)N3CCc4ccccc4C3)cc2c1=O (configuration not stated)	–	–	–	–	–
